Experiments:
[1] = test system: Human papillomavirus type 1a protein E7 (residues 44-93); assay: HPV1a E7 fragment binders on microarrays, primary screen, biochemical, small-molecule microarray, residues 44-93, 635 nm fluorescence (AID 1108); settings: small-molecule microarray binding, fluorescence 635 nm; higher = more signal;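 further: E7 fragment applied at 1 µg/mL in TBST for 1 h at 4 C; score combines spot fluorescence with its signal to noise ratio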
[2] = modulators of HCV replicon luciferase signal, primary screen, HCV replication inhibitor project, Huh7 cells, luciferase reporter (AID 1109); settings: 48 h, higher = more signal;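 further: huh7 hepatoma cells harbouring a luciferase neomycin HCV replicon reporter; luciferase luminescence as measure of HCV replicon replication; test concentration not given here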
[3] = biological target: Left-right determination factor 2 (Homo sapiens) (UniProt O00292); assay: LEFTY2 binders on small-molecule microarrays, primary screen, biochemical, small-molecule microarray, 635 nm fluorescence scan (AID 1110); settings: LEFTY2 binding, higher = more signal
Sequence of Left-right determination factor 2 (Homo sapiens) (O00292 whole entry, looked up): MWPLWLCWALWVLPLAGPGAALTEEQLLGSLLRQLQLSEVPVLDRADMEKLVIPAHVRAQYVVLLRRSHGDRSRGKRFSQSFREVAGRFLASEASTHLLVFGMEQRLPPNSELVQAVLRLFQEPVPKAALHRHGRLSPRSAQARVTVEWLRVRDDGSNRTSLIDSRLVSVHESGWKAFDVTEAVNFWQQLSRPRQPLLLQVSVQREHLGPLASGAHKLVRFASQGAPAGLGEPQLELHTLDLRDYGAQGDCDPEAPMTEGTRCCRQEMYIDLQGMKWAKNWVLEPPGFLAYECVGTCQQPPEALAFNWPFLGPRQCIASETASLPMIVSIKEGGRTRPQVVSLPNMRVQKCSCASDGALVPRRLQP

[4] = biological target: Calmodulin-1 (Homo sapiens) (UniProt P0DP23); assay: CALM1 binders on microarrays, EGTA buffer, profiling panel, biochemical, small-molecule microarray, Cy5-labelled CALM1 (AID 1111); settings: Cy5-CALM1 binding fluorescence, higher = more signal;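 further: labelled calmodulin applied in Tris saline Tween buffer holding calcium plus EGTA and DTT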
[5] = biological target: Calmodulin-1 (Homo sapiens) (UniProt P0DP23); assay: calcium-bound CALM1 binders on microarrays, profiling panel, artefact control for SMM control-protein annotation, biochemical, small-molecule microarray, Cy5-labelled CALM1, plus calcium (AID 1112); settings: Cy5-CALM1 binding fluorescence, higher = more signal;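 further: score merges spot fluorescence with signal to noise from triplicate slides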
[6] = small-molecule microarray binders of probe aWnt5a, primary screen, biochemical, biotinylated probe, 635/667 nm fluorescence (AID 1113); settings: higher = more signal;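 further: score merges 667 nm fluorescence intensity with signal-to-noise per printed feature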
[7] = small-molecule microarray binders of probe aShh, primary screen, biochemical, biotinylated probe, 635/667 nm fluorescence (AID 1114); settings: higher = more signal;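 further: probe is biotin-labelled aShh protein from a stem cell growth factor screen; measures binding of labelled protein to compounds printed on the slide; score merges feature fluorescence at 667 nm with signal-to-noise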
[8] = small-molecule microarray binders of probe aNog, primary screen, biochemical, biotinylated probe, 635/667 nm fluorescence (AID 1115); settings: higher = more signal;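 further: probe is biotinylated aNog protein used at 0.15 µg/mL for 1 h at 4 C; z-score combines 667 nm fluorescence of each spot with its signal to noise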
[9] = biological target: Torsin-1A-interacting protein 1 (Homo sapiens) (UniProt Q5JTV8); assay: LAP1 binders from COS7 cell lysate, primary screen, small-molecule microarray, 635/667 nm fluorescence (AID 1116); settings: COS7-hLAP1 lysate binding, 635 nm fluorescence, higher = more signal
Sequence of Torsin-1A-interacting protein 1 (Homo sapiens) (Q5JTV8 whole entry, looked up): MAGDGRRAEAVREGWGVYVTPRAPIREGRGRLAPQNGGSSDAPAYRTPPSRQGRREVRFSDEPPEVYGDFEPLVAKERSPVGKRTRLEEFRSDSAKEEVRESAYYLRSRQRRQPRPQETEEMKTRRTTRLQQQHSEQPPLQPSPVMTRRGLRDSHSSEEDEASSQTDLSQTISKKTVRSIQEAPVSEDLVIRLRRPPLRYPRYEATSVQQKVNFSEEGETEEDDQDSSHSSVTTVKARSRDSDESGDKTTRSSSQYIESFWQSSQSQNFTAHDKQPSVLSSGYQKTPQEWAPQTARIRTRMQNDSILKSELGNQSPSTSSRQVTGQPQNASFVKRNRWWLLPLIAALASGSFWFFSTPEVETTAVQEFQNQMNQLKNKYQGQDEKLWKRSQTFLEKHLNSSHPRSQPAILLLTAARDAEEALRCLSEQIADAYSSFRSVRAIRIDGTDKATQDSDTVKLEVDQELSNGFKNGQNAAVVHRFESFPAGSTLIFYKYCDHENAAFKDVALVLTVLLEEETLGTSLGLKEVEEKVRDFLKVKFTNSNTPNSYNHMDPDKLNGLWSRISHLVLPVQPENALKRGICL

[10] = biological target: Alpha-bungarotoxin (Bungarus multicinctus) (UniProt P60615); assay: alpha-bungarotoxin binders on microarray, profiling panel, artefact control for SMM control protein annotation, biochemical, small-molecule microarray, Alexa647 label, 635/667 nm fluorescence (AID 1117); settings: alpha-BTX-A647 binding fluorescence, higher = more signal
Sequence of Alpha-bungarotoxin (Bungarus multicinctus) (P60615 whole entry, looked up): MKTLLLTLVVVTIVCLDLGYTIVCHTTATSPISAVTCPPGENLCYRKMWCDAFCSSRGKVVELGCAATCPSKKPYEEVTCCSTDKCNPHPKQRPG

| Structure (SMILES) | composite z-score [1] | z-score [2] | composite z-score [3] | composite z-score [4] | composite z-score [5] | composite z-score [6] | composite z-score [7] | composite z-score [8] | composite z-score [9] | composite z-score [10] |
| --- | --- | --- | --- | --- | --- | --- | --- | --- | --- | --- |
| COCCOC(=O)N1C(=O)[C@@]2(c3cc(C#CCNC(N)=O)ccc31)[C@H](c1ccc(O)cc1)N1[C@H](c3ccccc3)[C@H](c3ccccc3)OC(=O)[C@H]1[C@@H]2C(=O)NC[C@H](O)c1ccccc1 | 0.83 | -0.703 | 0.952 | 0.288 | 0.0058 | 0.0026 | -0.119 | -0.287 | 1.1 | 0.834 |
| CC(C)(C)OC(=O)CC[C@@]1(C(=O)O)N=C(c2ccc(OCCCO)cc2)O[C@@H]1c1ccccc1N=[N+]=[N-] | 0.884 | 2.94 | -0.486 | 1.64 | 1.07 | 0.0711 | 0.309 | 0.58 | 1.06 | 1.15 |
| COc1cc(CO)ccc1OC(C)=O | 0.464 | -0.147 | 0.388 | 0.0543 | -0.267 | 0.127 | 0.0815 | -0.0615 | 0.47 | 0.298 |
| CC(C)CNC(=O)[C@@]1(c2ccc([N+](=O)[O-])cc2)CC(=O)N(CC23CC4CC(CC(C4)C2)C3)[C@@H]1c1ccc(CO)cc1I | 1.39 | -3.18 | 0.539 | 0.404 | -0.111 | -0.0587 | -0.0685 | -0.289 | 0.798 | 0.504 |
| COCCOC(=O)N1C(=O)[C@@]2(c3cc(C#CCNC(N)=O)ccc31)[C@H](c1ccc(O)cc1)N1[C@H](c3ccccc3)[C@H](c3ccccc3)OC(=O)[C@H]1[C@@H]2C(=O)Nc1nc2ccccc2s1 | 0.793 | 0.171 | 0.691 | 1.41 | 0.707 | -0.0242 | -0.0626 | 0.167 | 0.0164 | 1.1 |
| C=C[C@H](COC(C)=O)N(Cc1ccc(OC(C)=O)c(OC)c1)S(=O)(=O)c1ccc(Br)cc1 | 1.29 | -0.0847 | 0.461 | 1.05 | 0.267 | 0.0479 | -0.291 | -0.407 | 0.788 | 0.998 |
| COc1ccc(C(O)C2C=CC3C(=O)N(c4ccccc4)C(=O)C3N2Nc2ccc([N+](=O)[O-])cc2)cc1OCc1ccccc1 (stereo not given) | 0.664 | 0.872 | 0.0921 | 0.804 | 0.584 | 1 | 0.504 | 2.27 | 0.979 | 1.27 |
| COC(=O)[C@]1(Cc2ccccc2N=[N+]=[N-])N=C(c2ccc(OCCCO)cc2)O[C@@H]1c1ccccc1N=[N+]=[N-] | -0.0688 | -3.52 | -0.0072 | -0.062 | -0.374 | -0.129 | -0.138 | -0.51 | 0.412 | 0.019 |
| O=C(O)[C@@]1(Cc2ccccc2)N=C(c2ccc(OCCCO)cc2)O[C@H]1c1ccccc1 | 0.843 | -0.0284 | -1.13 | 0.102 | 1.07 | -0.0179 | 0.216 | 0.966 | -0.514 | 1.07 |
| O=C/C=C/c1ccc2c(c1)OCO2 | 0.283 | 0.301 | 0.528 | -1.18 | -0.755 | -0.0748 | -0.35 | -0.441 | 0.122 | 0.591 |
| CCOC(=O)C[C@H]1[C@H](OC(=O)c2ccc(-c3ccccc3)cc2)[C@@H](NC(=O)c2ccc(-c3ccccc3)cc2)c2cc(OCCCO)ccc2N1C(=O)Cc1ccc(OC)cc1 | 0.629 | -1.27 | -0.186 | 0.382 | -0.971 | -0.0765 | -0.366 | -0.456 | 0.575 | 0.0738 |
| C=CC(=C)C1=CCO[C@@H]1[C@H]1CCCN1S(=O)(=O)c1ccccc1[N+](=O)[O-] | -0.0291 | -1.4 | 0.867 | 0.397 | -0.112 | -0.101 | -0.0626 | -0.175 | 0.169 | 0.537 |
| C=CC[C@@H](OC(=O)Nc1ccc(OC)cc1)c1ccc(O)c2ccccc12 | 0.94 | -3.47 | 1.07 | 0.0871 | -0.738 | -0.0006 | -0.154 | -0.139 | 0.3 | 0.824 |
| CCOC(=O)C1=CC[C@@H](c2ccccc2Cl)N(S(=O)(=O)c2ccc(C)cc2)C1 | 0.948 | -2.7 | -0.462 | 1.52 | 0.784 | -0.117 | -0.167 | 1.25 | 1.56 | 0.407 |
| O=C1OCCC=C[C@H]2OC34C=CCN(Cc5ccccc5)C(=O)[C@H]3N(CCCCCCO)C(=O)[C@@H]4C12 (stereo not given in full) | 1.04 | -0.422 | -1.06 | -0.214 | 0.232 | -0.343 | -0.233 | -0.402 | 0.366 | -0.63 |
| O=c1oc(-c2ccccc2)nc2cc(Br)ccc12 | 0.55 | -1.04 | 0.69 | -0.0114 | -0.427 | -0.117 | -0.221 | -0.221 | 0.503 | 0.318 |
| O=C1OCCC=C[C@H]2OC34C=CCN(Cc5ccccc5)C(=O)[C@H]3N(CCCCCO)C(=O)[C@@H]4C12 (stereo not given in full) | 1.1 | -0.481 | -1.24 | -0.565 | 0.13 | -0.091 | -0.154 | -0.177 | 1.95 | -1.06 |

— PubChem BioAssay
